The values that follow come from PubChem BioAssay (Tox21).

Assay [1] in a line: qHTS assay to identify small molecule agonists of the TGF-beta/Smad signaling pathway (AID 1346859; active = well fitted activation curve with a large enough effect in the signal ratio in the repeat runs, not every such curve was filed as active; the % refers to the signal ratio; note: series mostly up to about 77 µM). The method in brief:
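Screening used HEK 293T SBE-bla cells at 4,000/well. Test agents: 5 hr, 37 C. Detection: FRET substrate, 2 hr RT, then excitation 405 nm with emissions at 460 and 530 nm.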
(qHTS replaces the single test concentration by a dilution series.)

For assay [2], the target named is Thyrotropin-releasing hormone receptor (Homo sapiens) (UniProt P34981). The assay is described as follows: qHTS assay to identify small molecule antagonists of the thyrotropin-releasing hormone receptor (TRHR) signaling pathway (AID 1346877; active = well fitted inhibition curve with a large enough effect in the repeat runs, not every such curve was filed as active; note: series mostly up to about 51 µM). Put shortly:
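Human TRHR in HEK293 cells; inhibition of the intracellular calcium rise triggered by 1 nM TRH was followed by fluorescence over 3 min. Compounds were run at 15 concentrations, three replicates each.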

For assay [3] the target is unchanged. In words: qHTS assay to identify small molecule agonists of the thyrotropin-releasing hormone receptor (TRHR) signaling pathway (AID 1346891; calls by dose curve; note: series mostly up to about 58 µM). Put shortly:
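Readout was intracellular calcium fluorescence in TRHR-Hek293 cells. Cells were incubated 18 h, dye-loaded 2 h at 37 °C, and treated with compound in agonist mode.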

A short description of assay [4]: Human pregnane X receptor (PXR) small molecule agonists, qHTS cell viability counter screen (AID 1346977). Note: nearly all actives have a fitted effect of over 50% in size. The method in brief:
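In each well, the PXR reporter HepG2 line was checked for viability: CellTiter-Fluor reagent added 23hr post-dosing, fluorescence read after 1hr incubation at 37C.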

Assay [5] in a line: Caspase-3/7 induction in HepG2 cells by small molecules, qHTS assay (AID 1346978). Note: nearly all actives have a fitted effect of over 15% in size. Put shortly:
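Caspase-3/7 induction was measured by Caspase-Glo 3/7 luminescence (30 min, room temperature) after a 17 hr compound exposure of wild-type HepG2 cells seeded at 2,000 per well and pre-incubated 5 hr.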

Assay [6] in a line: Caspase-3/7 induction in CHO-K1 cells by small molecules, qHTS cell viability counter screen (AID 1346979). Note: nearly all actives have a fitted effect of over 35% in size. Put shortly:
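Following a 5hr settling period, CHO-K1 cells at 1,500 per well received DMSO-dissolved compounds. Cell viability was quantified 16hr later by CellTiter-Fluor fluorescence, measured after 1hr with reagent at 37C.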

Assay [7] in a line: Caspase-3/7 induction in CHO-K1 cells by small molecules, qHTS assay (AID 1346980). Note: nearly all actives have a fitted effect of over 15% in size. Put shortly: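 Luminescent Caspase-Glo 3/7 read (30min, room temperature) quantified apoptosis induction. Cells were wild-type CHO-K1, treated with compound for 17hr at 37 C and 5% CO2.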
For assay [8], the target named is Nuclear receptor subfamily 1 group I member 2 (Homo sapiens) (UniProt O75469). In words: Human pregnane X receptor (PXR) small molecule agonists, qHTS assay (AID 1346982). Note: nearly all actives have a fitted effect of over 35% in size. The method in brief:
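After plating in 5% charcoal-stripped FBS and a 5 hr rest, PXR-Luc HepG2 cells received compounds in DMSO. Following 24 hr at 37 C, ONE-Glo was added and light output read.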

Assay [9] concerns the target Nuclear receptor subfamily 1 group I member 2 (Rattus norvegicus) (UniProt Q9R1A7). In words: Rat pregnane X receptor (rPXR) activation by small molecules, qHTS assay (AID 1346983). Note: nearly all actives have a fitted effect of over 20% in size. The conditions noted are these: rPXR luciferase reporter cells, One-Glo luminescence, 24 h; max activation: hits give high values. The method in brief:
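Luminescent readout (One-Glo luciferase, 30 min room temperature) followed 24 hr compound treatment at 37 C of rPXR cells plated 2,000 per well and preincubated 5hr; qHTS format with compounds delivered in DMSO.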

Assay [10] concerns the target Nuclear receptor subfamily 1 group I member 2 (Homo sapiens) (UniProt O75469). In words: CYP3A4 induction through human pregnane X receptor (PXR) by small molecules, qHTS assay (AID 1346984). Note: nearly all actives have a fitted effect of over 40% in size. The method in brief:
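Human PXR activation is tracked via CYP3A4 promoter-luciferase in DPX-2 (HepG2) cells. Compounds treat cells for 24hr at 37C, and luminescence is read after One-Glo.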

Assay [11] has the same target. The assay is described as follows: Human pregnane X receptor (PXR) activation by small molecules, qHTS assay (AID 1346985). Note: nearly all actives have a fitted effect of over 40% in size. Put shortly: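 DPX-2 cells (HepG2 co-transfected with a PXR response element and a CYP3A4-promoter luciferase construct) were seeded at 2,000 per well, rested 5 hr at 37C, then exposed to DMSO-dissolved compounds for 24 hr. Activation was read as luciferase luminescence.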

Assay [12] concerns the target Cytochrome P450 2D6 (Homo sapiens) (UniProt P10635). The assay is described as follows: Cytochrome P450 Family 2 Subfamily D Member 6 (CYP2D6) small molecule antagonists: luciferase reporter qHTS assay (AID 1671196). Note: series mostly up to about 120 µM; nearly all actives have a fitted effect of over 50% in size. Put shortly: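 Quantitative HTS of Tox21 chemicals against CYP2D6 using a luminescent proluciferin substrate. After NADPH addition, 1 h room-temperature reaction; luminescence recorded 20 min post detection reagent.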

For assay [13], the target named is Cytochrome P450 2C9 (Homo sapiens) (UniProt P11712). In words: Cytochrome P450 Family 2 Subfamily C Member 9 (CYP2C9) small molecule antagonists: luciferase reporter qHTS assay (AID 1671198). Note: series mostly up to about 120 µM; nearly all actives have a fitted effect of over 50% in size. The method in brief: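 Enzyme-substrate mix preincubated with compound 10 min at room temperature; reaction started with NADPH regeneration solution, 1 h 37C. Luminescent luciferin product read after 20 min detection reagent.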
Chain of Cytochrome P450 2C9 (Homo sapiens) (P11712 whole entry, looked up): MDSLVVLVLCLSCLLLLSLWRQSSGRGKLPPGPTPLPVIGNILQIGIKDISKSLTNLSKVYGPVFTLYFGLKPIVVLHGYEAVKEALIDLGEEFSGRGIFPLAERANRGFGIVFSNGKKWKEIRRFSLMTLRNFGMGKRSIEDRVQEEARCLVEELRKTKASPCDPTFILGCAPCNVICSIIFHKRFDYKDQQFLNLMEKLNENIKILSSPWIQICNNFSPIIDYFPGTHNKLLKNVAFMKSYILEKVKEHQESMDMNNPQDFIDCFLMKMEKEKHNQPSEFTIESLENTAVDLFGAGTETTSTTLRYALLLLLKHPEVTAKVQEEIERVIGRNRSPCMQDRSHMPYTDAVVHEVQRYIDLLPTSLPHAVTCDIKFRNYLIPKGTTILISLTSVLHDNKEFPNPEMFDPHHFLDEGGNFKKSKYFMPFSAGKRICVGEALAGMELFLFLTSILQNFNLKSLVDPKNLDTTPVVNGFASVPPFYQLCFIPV
On the technique in general: Reporter assays use an easily measured gene product as a stand-in for the process of interest.

Assay [14] concerns the target Cytochrome P450 1A2 (Homo sapiens) (UniProt P05177). In words: Cytochrome P450 Family 1 Subfamily A Member 2 (CYP1A2) small molecule antagonists: luciferase reporter qHTS assay (AID 1671199). For activity change, negative = inhibition: series mostly up to about 120 µM. Note: nearly all actives have a fitted effect of over 50% in size. Note: potency is the fitted concentration of half-maximal effect. Put shortly: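 Quantitative high-throughput format using the P450-Glo CYP1A2 system. Reaction initiated by NADPH regeneration solution, 1 h at room temperature, then stopped with detection reagent; luminescence measured 20 min later.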

Assay [15] concerns the target Voltage-gated inwardly rectifying potassium channel KCNH2 (Homo sapiens) (UniProt Q12809). The assay is described as follows: Human Ether-a-go-go-Related Gene (hERG) channel small molecule antagonists: fluorescence cell-based qHTS assay (AID 1671200).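 For activity change, negative = inhibition: hERG-expressing U2OS cells given a thallium stimulus after FluxOR II dye loading; series mostly up to about 77 µM.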 Note: nearly all actives have a fitted effect of over 50% in size. Note: potency is the fitted concentration of half-maximal effect. Put shortly: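 In this thallium-flux screen, overnight-cultured U2OS cells bearing the channel are dye-loaded in darkness for an hour, rested 10 min at room temperature, and then monitored kinetically at 480/540 nm for two minutes post-stimulus.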

The nature of assay [16]: Caspase-3/7 induction in HepG2 cells by small molecules, qHTS cell viability counter screen (AID 1346981). Note: series mostly up to about 92 µM; nearly all actives have a fitted effect of over 30% in size. Put shortly: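 The parent HepG2 line is plated at 2,000 cells per well and rested 5 hr before compound pinning from DMSO stocks. Following a 16-hr treatment at 37 C, a fluorogenic live-cell substrate (CellTiter-Fluor) reports viability after 1 hr.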
For assay [17], the target named is Cytochrome P450 2C19 (Homo sapiens) (UniProt P33261). In words: Cytochrome P450 Family 2 Subfamily C Member 19 (CYP2C19) small molecule antagonists: luciferase reporter qHTS assay (AID 1671197). Note: series mostly up to about 120 µM; nearly all actives have a fitted effect of over 65% in size. Put shortly:
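Light output is proportional to CYP2C19 activity: proluciferin substrate is converted to luciferin, then detected by a luciferin detection reagent that also stops the 1 h, 37C NADPH-driven reaction. Ketoconazole serves as positive control.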

Assay [18] addresses Cytochrome P450 3A4 (Homo sapiens) (UniProt P08684). The assay is described as follows: Cytochrome P450 Family 3 Subfamily A Member 4 (CYP3A4) small molecule antagonists: luciferase reporter qHTS assay (AID 1671201). The method in brief: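 CYP3A4 activity was followed with a P450-Glo proluciferin substrate. Test compounds in DMSO were preincubated 10 min; NADPH regeneration then ran 1 h, and light output was read 20 min after detection reagent.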

Molecules are shown by their SMILES. A number with no mark means an inactive call. Inconclusive results are not listed. Calls of active or inactive are those of the source. Unless noted, calls come from the whole dose curve; as a rule, active = well fitted curve in the direction sought with a large enough effect in the repeat runs; inconclusive = weak or mixed curves; inactive = no such curve, though single readings can be large; an effect the other way counts as inactive or inconclusive.
% is set by controls: 0 for no effect and ±100 for the full control effect.

Chain of Cytochrome P450 2C19 (Homo sapiens) (P33261 whole entry, looked up): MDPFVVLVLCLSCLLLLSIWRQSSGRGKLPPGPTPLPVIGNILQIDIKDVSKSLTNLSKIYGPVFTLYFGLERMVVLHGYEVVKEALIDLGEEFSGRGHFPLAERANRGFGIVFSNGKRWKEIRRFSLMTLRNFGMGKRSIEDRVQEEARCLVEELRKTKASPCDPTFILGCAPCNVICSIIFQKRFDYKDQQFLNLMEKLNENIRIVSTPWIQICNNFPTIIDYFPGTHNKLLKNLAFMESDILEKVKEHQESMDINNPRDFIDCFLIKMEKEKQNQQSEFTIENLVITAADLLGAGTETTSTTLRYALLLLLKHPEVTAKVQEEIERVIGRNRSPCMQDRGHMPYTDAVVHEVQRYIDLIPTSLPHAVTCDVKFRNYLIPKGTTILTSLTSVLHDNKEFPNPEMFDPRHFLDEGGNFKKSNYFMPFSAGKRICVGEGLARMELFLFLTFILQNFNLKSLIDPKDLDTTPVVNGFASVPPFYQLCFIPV
Chain of Voltage-gated inwardly rectifying potassium channel KCNH2 (Homo sapiens) (Q12809 whole entry, looked up): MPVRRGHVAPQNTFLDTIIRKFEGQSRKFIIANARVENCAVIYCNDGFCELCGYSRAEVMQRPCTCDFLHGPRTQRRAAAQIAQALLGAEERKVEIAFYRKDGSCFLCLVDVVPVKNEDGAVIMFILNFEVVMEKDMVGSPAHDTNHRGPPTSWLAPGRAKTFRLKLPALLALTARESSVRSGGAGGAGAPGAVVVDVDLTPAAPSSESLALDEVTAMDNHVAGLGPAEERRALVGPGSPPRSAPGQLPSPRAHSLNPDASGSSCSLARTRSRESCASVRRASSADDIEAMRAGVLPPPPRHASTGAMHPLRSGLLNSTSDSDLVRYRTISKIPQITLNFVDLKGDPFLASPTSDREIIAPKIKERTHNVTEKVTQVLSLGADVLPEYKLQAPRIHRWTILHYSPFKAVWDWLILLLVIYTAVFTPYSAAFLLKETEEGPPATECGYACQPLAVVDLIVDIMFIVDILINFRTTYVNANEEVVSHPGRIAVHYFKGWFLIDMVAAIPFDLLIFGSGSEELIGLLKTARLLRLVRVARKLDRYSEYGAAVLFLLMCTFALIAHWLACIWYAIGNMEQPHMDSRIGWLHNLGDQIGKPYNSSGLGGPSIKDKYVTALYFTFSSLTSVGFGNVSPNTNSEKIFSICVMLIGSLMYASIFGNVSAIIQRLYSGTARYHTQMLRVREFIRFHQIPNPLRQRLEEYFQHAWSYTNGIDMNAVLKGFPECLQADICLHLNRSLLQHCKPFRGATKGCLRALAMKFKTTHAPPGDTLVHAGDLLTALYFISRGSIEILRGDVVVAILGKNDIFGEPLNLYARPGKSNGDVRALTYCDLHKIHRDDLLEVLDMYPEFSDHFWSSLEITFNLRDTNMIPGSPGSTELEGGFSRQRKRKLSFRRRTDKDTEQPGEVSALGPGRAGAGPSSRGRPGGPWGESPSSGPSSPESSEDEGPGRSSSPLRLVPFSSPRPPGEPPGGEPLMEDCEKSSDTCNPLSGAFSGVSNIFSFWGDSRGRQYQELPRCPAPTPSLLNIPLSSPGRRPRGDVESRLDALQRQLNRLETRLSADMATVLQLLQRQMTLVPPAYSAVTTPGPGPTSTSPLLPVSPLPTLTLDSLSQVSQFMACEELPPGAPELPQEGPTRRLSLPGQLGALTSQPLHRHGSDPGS
Chain of Cytochrome P450 2D6 (Homo sapiens) (P10635 whole entry, looked up): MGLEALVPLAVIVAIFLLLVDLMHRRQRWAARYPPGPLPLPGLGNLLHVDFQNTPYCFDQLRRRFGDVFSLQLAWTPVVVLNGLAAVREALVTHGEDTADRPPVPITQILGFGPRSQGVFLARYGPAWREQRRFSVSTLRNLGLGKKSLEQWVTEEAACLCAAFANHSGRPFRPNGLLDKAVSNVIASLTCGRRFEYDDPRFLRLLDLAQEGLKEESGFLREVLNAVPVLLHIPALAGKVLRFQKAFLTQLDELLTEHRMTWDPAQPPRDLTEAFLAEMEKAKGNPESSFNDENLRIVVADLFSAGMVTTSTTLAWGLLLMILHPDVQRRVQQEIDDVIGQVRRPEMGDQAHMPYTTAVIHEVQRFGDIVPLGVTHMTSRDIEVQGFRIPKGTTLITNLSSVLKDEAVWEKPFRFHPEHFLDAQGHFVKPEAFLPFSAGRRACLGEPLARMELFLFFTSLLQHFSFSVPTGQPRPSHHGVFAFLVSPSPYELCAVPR
Chain of Cytochrome P450 3A4 (Homo sapiens) (P08684 whole entry, looked up): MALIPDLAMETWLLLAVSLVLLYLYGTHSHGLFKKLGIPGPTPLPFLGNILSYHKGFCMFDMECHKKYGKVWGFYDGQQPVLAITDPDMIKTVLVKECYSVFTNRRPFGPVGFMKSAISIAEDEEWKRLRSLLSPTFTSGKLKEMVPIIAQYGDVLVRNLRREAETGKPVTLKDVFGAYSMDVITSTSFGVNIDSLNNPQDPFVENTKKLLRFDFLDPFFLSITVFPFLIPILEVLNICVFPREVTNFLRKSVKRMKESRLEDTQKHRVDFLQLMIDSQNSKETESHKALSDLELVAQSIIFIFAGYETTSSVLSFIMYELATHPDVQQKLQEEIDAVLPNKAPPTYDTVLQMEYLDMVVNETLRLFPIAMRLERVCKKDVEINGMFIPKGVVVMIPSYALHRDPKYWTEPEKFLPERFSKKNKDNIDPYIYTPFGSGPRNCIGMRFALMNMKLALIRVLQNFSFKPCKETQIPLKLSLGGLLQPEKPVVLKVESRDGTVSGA
Chain of Nuclear receptor subfamily 1 group I member 2 (Homo sapiens) (O75469 whole entry, looked up): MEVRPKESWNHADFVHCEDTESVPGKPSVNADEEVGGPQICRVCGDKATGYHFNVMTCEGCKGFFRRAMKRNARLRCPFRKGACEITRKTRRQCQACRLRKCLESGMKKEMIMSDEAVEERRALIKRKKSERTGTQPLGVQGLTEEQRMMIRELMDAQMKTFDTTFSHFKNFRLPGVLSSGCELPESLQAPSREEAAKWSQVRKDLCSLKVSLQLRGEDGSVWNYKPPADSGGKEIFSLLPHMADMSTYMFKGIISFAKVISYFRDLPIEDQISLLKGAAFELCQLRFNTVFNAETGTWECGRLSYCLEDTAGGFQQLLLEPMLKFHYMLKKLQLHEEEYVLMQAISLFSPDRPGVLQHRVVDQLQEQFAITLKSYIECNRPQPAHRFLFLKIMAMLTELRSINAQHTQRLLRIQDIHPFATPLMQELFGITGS
Chain of Thyrotropin-releasing hormone receptor (Homo sapiens) (P34981 whole entry, looked up): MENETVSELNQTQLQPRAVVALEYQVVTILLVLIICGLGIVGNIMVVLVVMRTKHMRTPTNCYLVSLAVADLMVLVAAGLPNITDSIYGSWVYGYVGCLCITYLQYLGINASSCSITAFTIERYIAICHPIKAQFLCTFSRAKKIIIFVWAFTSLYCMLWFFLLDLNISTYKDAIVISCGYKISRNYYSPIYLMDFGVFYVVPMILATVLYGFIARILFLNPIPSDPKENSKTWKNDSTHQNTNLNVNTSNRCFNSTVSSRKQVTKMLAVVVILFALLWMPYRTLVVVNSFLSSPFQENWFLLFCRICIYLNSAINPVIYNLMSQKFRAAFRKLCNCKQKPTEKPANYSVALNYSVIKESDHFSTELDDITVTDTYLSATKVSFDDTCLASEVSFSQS
Chain of Cytochrome P450 1A2 (Homo sapiens) (P05177 whole entry, looked up): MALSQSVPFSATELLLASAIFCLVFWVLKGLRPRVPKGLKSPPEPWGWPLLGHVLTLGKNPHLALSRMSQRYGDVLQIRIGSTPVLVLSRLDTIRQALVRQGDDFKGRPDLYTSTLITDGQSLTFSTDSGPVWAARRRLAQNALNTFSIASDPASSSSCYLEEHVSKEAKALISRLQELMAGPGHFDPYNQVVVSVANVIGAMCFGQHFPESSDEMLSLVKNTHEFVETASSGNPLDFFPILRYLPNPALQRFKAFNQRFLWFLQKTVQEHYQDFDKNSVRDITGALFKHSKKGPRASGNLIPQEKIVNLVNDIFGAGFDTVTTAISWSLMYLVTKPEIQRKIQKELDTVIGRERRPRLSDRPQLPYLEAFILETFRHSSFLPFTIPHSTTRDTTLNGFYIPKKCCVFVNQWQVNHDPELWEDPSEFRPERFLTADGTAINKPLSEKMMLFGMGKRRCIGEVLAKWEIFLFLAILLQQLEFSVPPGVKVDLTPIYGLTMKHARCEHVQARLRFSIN
Chain of Nuclear receptor subfamily 1 group I member 2 (Rattus norvegicus) (Q9R1A7 whole entry, looked up): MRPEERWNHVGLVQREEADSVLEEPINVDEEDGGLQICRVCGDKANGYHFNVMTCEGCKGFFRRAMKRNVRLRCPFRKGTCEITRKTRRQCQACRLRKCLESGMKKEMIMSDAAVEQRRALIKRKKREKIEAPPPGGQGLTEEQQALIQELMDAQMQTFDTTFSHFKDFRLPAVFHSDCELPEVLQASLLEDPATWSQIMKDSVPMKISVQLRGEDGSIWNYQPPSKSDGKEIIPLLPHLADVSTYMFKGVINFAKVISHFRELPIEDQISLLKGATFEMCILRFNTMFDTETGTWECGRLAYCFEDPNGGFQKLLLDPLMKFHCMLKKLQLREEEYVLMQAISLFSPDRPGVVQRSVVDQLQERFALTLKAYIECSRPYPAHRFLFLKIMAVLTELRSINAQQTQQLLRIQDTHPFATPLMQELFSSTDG

As to `C[C@@H]1NC(=O)[C@@H](N)CNC(=O)[C@H](C2CCNC(N)=N2)NC(=O)/C(=C/NC(N)=O)NC(=O)[C@H](CNC(=O)C[C@@H](N)CCCN)NC1=O` (stereo partly drawn), the values for the activation in [1], in assay [3] and in [8] were 2.64% [at 0.29 µM], -0.265% [at 0.218 µM] and -4.64% [at 0.349 µM], respectively. In addition, the activity, negative = inhibition in assay [2] was -1.68% [at 0.194 µM]. Besides, the activity change, negative = cytotoxicity is -2.73% [at 0.349 µM] in [4] and 9.26% [at 0.349 µM] in [6]. The caspase activation in [5] was -1.07% [at 0.349 µM]. Also, the caspase-3/7 activation in assay [7] is 0.0211% [at 0.349 µM]. The max activation in assay [9] is -6.29%. For the same compound, the compound was classed as inactive in [10] and in assay [11]. In addition, the activity change, negative = inhibition in assay [12] was -6.52% [at 0.435 µM]; in assay [13], 3.32% [at 0.435 µM]; in [14] it was 10.4% [at 0.435 µM]; in [15], 0.491% [at 0.29 µM].

With `C[C@@H]1CCC[C@H](C)N1CCCC(O)(c1ccccc1)c1ccccn1` (stereo partly drawn), the result in [1], in [2], in assay [4], in assay [5], in assay [7] and in [16] was inactive. Further, the Potency entry in assay [3], in assay [6], in assay [8], in assay [17], in [13] and in assay [14] was “inactive” each time. Besides, in assay [15], the Potency was 8.49 µM (active).

On to `C=CCn1cc[n+](C)c1`, for which the outcome in assay [1], in assay [2], in assay [4], in assay [5], in assay [7] and in assay [16] was inactive. Also, the Potency result in assay [3], in assay [6], in assay [17], in [13] and in assay [15] was “inactive” throughout.

As to `CC/C=C\CCOC(=O)c1ccccc1`, the compound was called inactive in [1], in assay [2], in [4], in [5], in [7] and in assay [16]. The Potency entry in assay [3], in [6], in [12], in [17], in [13] and in assay [15] was “inactive” throughout. For the same compound, the Potency result in [18] was “inactive”.

With `CC(C)(C)c1ccc(C(=O)CCCCl)cc1`, the compound was classed as inactive in [1], in assay [2], in [4], in assay [5], in assay [7] and in assay [16]. The Potency entry in [3], in assay [6], in assay [12], in assay [17], in [13] and in assay [15] was “inactive” throughout. Further, in assay [18], the Potency result was “inactive”. Moreover, in assay [14], the Potency is 12.3 µM (active).

As to `CC(C)C[P+](C)(CC(C)C)CC(C)C`, the compound was called inactive in assay [1], in [2], in assay [4], in [5], in assay [7] and in [16]. Also, the Potency entry in [3], in [6], in [13] and in assay [18] was “inactive” throughout.

For `Cc1cc(C)c(N)c(Cl)c1`, the compound was called inactive in [1], in assay [2], in assay [4], in assay [5] and in assay [7]. The Potency result in [3], in [6], in assay [8], in assay [12], in assay [15] and in assay [18] was “inactive” in each case. The Potency in assay [14] was 2.83 µM (active).

Turning to `CC(C)C(=O)Nc1cccc(C2CN3CCSC3=N2)c1` (stereo not drawn), the outcome in assay [1], in [2], in assay [4], in [5], in assay [7] and in assay [16] was inactive. Besides, the Potency result in assay [3], in [6], in assay [8], in assay [17], in assay [14] and in assay [15] was “inactive” in each case.

Consider `CC(=O)SC[C@@H](C)C(=O)N1CCC[C@H]1C(=O)N[C@@H](Cc1ccccc1)C(=O)O`, for which the compound was classed as inactive in [1], in assay [2], in [4], in [5] and in assay [7]. Moreover, the Potency entry in assay [3], in assay [6], in assay [8], in [12], in [17] and in assay [13] was “inactive” in each case. Besides, the Potency result in assay [14], in assay [15] and in assay [18] was “inactive” throughout.

For the compound `Cc1ccc2cccnc2c1`, the compound was called inactive in assay [1], in assay [2], in assay [4], in assay [5], in [7] and in assay [16]. Besides, the Potency entry in [3], in [6], in [8], in [17], in assay [13] and in assay [15] was “inactive” each time. Also, in [18], the Potency result is “inactive”. Besides, the Potency in [14] is 39.6 µM (active).
